The sample as a whole holds a higher share of hits than the screen did.
LmPK inhibitor: inhibitors of Leishmania mexicana pyruvate kinase. Q27686. purified LmPK, Kinase-Glo ATP luminescence, 1 h. Potency, µM (doses to about 57.5 µM), inactives show at the top dose activity change, negative = inhibition, hits mostly inhibitors. 290,000 tested, 0.37% active. AID 1721; note: potency is the fitted concentration of half-maximal effect; % is set by controls: 0 for no effect and ±100 for the full control effect
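qHTS format; LmPK 0.1 nM; substrates PEP 0.5 mM and ADP 0.1 mM. One-hour room-temperature incubation, then coupled luciferase luminescence; 0.5 nM enzyme wells mark activation.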
CHX counter: counter-screen hit for Shiga toxin inhibitors, cycloheximide | AID 2314 | cell reporter, cycloheximide protein synthesis inhibition counterscreen | max response, % | 300,000 tested, 12% active; in the data active = max response mostly above about 13%, no sharp cut-off; inactive = mostly below about 14%; note: read at 38.3 µM for the half of the compounds with a filed dose; 0% is about no effect
Giardia FBPA inh: Giardia lamblia aldolase inhibition; 290,000 tested, 0.71% active; A8B2U2; Potency, µM (top dose mostly 59.6 µM), without a hit: at the highest dose activity, negative = inhibition, actives largely listed as inhibitors; purified Giardia FBPA; note: potency is the fitted concentration of half-maximal effect; % is set by controls: 0 for no effect and ±100 for the full control effect; nearly all actives have a fitted effect of over 55% in size
Target sequence (A8B2U2 whole entry, looked up): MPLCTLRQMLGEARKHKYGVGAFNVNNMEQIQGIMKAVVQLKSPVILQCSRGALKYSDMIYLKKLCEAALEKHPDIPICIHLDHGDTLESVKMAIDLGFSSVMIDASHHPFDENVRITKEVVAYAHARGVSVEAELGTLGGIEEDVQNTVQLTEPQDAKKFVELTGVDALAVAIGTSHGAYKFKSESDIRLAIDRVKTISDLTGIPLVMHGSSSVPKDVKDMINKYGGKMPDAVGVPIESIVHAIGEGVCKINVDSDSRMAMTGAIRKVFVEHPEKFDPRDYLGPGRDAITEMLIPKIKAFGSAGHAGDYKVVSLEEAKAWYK
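40 nM FBPA preincubated 10 min at RT with compound (up to 57.5 uM final), then substrate plus GAPDH/TPI/NAD/arsenate coupling and diaphorase/resazurin added. Fluorescence read after 20 min at RT, 525/598 nm.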
Tb PYK inh: blocks Trypanosoma brucei pyruvate kinase. Q57TT1. TbPYK enzyme, Kinase-Glo Plus ATP luminescence, 45 min. Potency, µM (top dose mostly 76.8 µM), without a hit: at the top dose activity, negative = inhibition, actives largely listed as inhibitors. 410,000 tested, 0.12% active. AID 624173; note: potency is the fitted concentration of half-maximal effect; % is set by controls: 0 for no effect and ±100 for the full control effect; nearly all actives have a fitted effect of over 50% in size
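Readout: single end-point luminescence (Kinase-Glo Plus, 10 min). Reaction conditions were TbPYK/substrate plus 130 uM ADP, 45 min at RT, pH 7.2 TEA buffer. No-enzyme wells served as controls, and data were normalized before concentration-response fitting.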
RE007 growth inh: less growth of the S. pombe RE007 Vpr strain; S. pombe RE007 Vpr strain, BacTiter-Glo ATP luminescence, 24 h; Potency, µM (series often up to 92.2 µM), inactives show at the top dose activity change, negative = less growth, actives largely listed as inhibitors; 360,000 tested, 0.21% active; active = well fitted falling curve with a large enough effect; inconclusive = small, poorly fitted or top-dose-only effect; inactive = no such curve, though single readings can be large or run the other way; note: potency is the fitted concentration of half-maximal effect; % is set by controls: 0 for no effect and ±100 for the full control effect; nearly all actives have a fitted effect of over 50% in size
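Fission yeast strain RE007, carrying one chromosomally integrated HIV-1 vpr copy, was seeded at OD 0.01 in PMG+AL medium with 23 nL pinned compound. After 24 h at 30 °C and 99% humidity, viability was read by BacTiter-Glo luminescence.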
Shiga inhibitor: blocks Shiga toxin action in Vero cells; 290,000 tested, 9.2% active; Vero cells, Shiga toxin protein synthesis inhibition reporter; inhibition, % at 38.7 µM; in the data active = inhibition mostly above about 28%, no sharp cut-off; inactive = mostly below about 43%; note: 0% is about no effect
* = called active by the depositor; ? = inconclusive; . = not tested or not shown; [ ] = another dose, or the depositor's remark. Unless noted, calls come from the whole dose curve; as a rule, active = well fitted curve in the direction sought with a large enough effect; inconclusive = small, poorly fitted or top-dose-only effect, or another doubt; inactive = no such curve, though single readings can be large; an effect the other way counts as inactive or inconclusive.

SMILES | LmPK inhibitor | CHX counter | Giardia FBPA inh | Tb PYK inh | RE007 growth inh | Shiga inhibitor
CCCCC(=O)Nc1ccc2c(c1)nc(CCNC(=O)c1ccco1)n2C | 4.9% | 15.5* | . | -6.4% | -7.2% | 15.1
COC(=O)c1ccc(COc2cc(O)c3c(c2)OC(C)(C)CC3=O)cc1 | 8.6% | 16.7 | 1.2% | -6.7% | -9.5% | -3.9
Cc1ccccc1C(=O)Oc1ccc2ccc(O)cc2c1 | 7.6% | 58.6* | -16.6% | 0.9% | 0.7% | .
COC(=O)C1CCN(C(=O)/C=C/c2ccc(OC)cc2)CC1 | -0.6% | 49.2* | -1.5% | 4.1% | 3.1% | 93.1
Cc1ccc(N2CC(C(=O)N3CCN(Cc4ccc5c(c4)OCO5)CC3)CC2=O)cc1 (configuration not stated) | -2.8% | -1.9 | 6.0% | -9.4% | -2.9% | -3.1
COc1ccc(C2CC(=O)c3c([nH]c(C(=O)OC4CCCCCC4)c3C)C2)cc1OC (configuration not stated) | . | . | . | -10.5% | . | .
CCOC(=O)CC(NC(=O)Cn1nnc(-c2ccc(C(F)(F)F)cc2)n1)c1ccccc1Cl (configuration not stated) | . | . | . | 3.6% | . | .
O=C(CSc1nc2c(c(=O)[nH]1)CN(Cc1ccc3c(c1)OCO3)CC2)Nc1cccc(Cl)c1 | . | . | . | 2.2% | . | .
CC(=O)NCC(=O)N1CCCC(C(=O)c2ccc(-c3ccccc3)c(F)c2)C1 (configuration not stated) | 5.2% | 2.6 | 2.6% | -1.6% | -0.5% | 3.6
COc1ccc(NC(=O)C2Cc3ccccc3C(=O)O2)cc1 (configuration not stated) | 5.2% | 12.2* | -6.7% | 1.7% | 22.4% | 25.8
CCN(c1ccccc1C)S(=O)(=O)c1nnc(NC(=O)c2ccc(OC)c(OC)c2)s1 | . | . | . | -5.3% | . | .
CCCCS/C(N)=N/N=C/c1ccccc1O | 0.4% | 32.5* | 1.6% | -11.3% | ? | 53.9
COc1cccc(C(=O)Nc2ccc(F)c(F)c2F)c1 | -27.7% | 34.8* | 0.1% | -0.8% | -29.9% | 136.2*
O=C(NCCCN1CCOCC1)C(=O)NCC1OCCN1S(=O)(=O)c1ccc(Cl)cc1 (configuration not stated) | . | . | . | -2.4% | -10.1% | .
O=S(=O)(/C(=C\c1ccc(C(F)(F)F)cc1)c1nc2ccccc2[nH]1)c1ccccc1 | . | . | . | -3.1% | -21.6% | .
CC(=O)NC1C(O)O[C@H](C(=O)O)[C@@H](O)[C@@H]1O (some centres not stated) | . | 13.6 | 5.6% | . | . | -5.4
Cc1cc(NC(=O)COc2ccccc2C(N)=O)no1 | . | . | . | 2.9% | 0.2% | .
CCOC(=O)c1ccc2nc(C)c3c(c2c1)OC(C)C3 (configuration not stated) | 3.2% | 3.7 | 6.4% | 0.9% | -12.8% | -7.3
Cc1cccc(C)c1N=C1NN=C(c2ccccc2F)CS1 | 0.0% | 6.7 | 5.1% | -21.9% | ? | 13.9
O=C(CSC(=S)N1CCCC1)c1ccccc1 | -15.0% | 48.2* | -1.5% | 1.1% | -2.0% | 67.1*
CCCc1ccc(-c2cc(C(=O)NN3CCOCC3)c3ccccc3n2)cc1 | -6.9% | 20.2* | . | -4.4% | 6.1% | 54.3
Cc1cccc(-n2c(C)nc3cc(C(=O)N4CCOCC4)ccc32)c1 | -2.0% | 13.4* | -8.9% | -25.9% | 5.8% | 17.3
Nc1ccccc1NC(=O)CCn1c(=S)[nH]c2ccccc2c1=O | 4.1% | 9.7 | . | 0.1% | -10.9% | -0.7
O=C(COc1ccc(Cl)cc1Cl)Nc1ccc(CN2CCCCC2)cc1 | 3.4% | -4.0 | -2.3% | 0.3% | -2.8% | -1.2
Cc1c(Cl)cccc1NC(=O)c1cc(-c2ccco2)on1 | -5.1% | 36.1 | -6.0% | -1.5% | -6.6% | 53.6*
SMILES | LmPK inhibitor | CHX counter | Giardia FBPA inh | Tb PYK inh | RE007 growth inh | Shiga inhibitor
Cc1cc(=O)[nH]c(SCCOc2ccc3c(c2)CCC3)n1 | 0.1% | 14.1 | -18.2% | -1.8% | 9.7% | 7.8
O=C(O/N=C(\c1ccccc1)c1ccncc1)c1ccccc1Cl | 6.4% | -1.0 | -1.4% | 15.1% | -16.6% | -5.7
COc1ccc(OC)c(NC(=O)Cn2ccn(-c3ccc(OC)c(OC)c3)c(=O)c2=O)c1 | . | . | . | 2.6% | . | .
COc1ccc(OC)c(N2Cc3ccccc3C2)c1 | 3.3% | -1.4 | ? | -8.0% | -10.0% | 3.3
CCOc1ccc(/C=N/NC(=O)c2ccoc2C)cc1OC | -22.9% | 78.5* | -11.6% | -20.6% | -10.1% | 76.7*
NNC(=O)COc1ccc(-c2nccc(-c3ccc(F)cc3)n2)cc1 | -0.9% | 0.5 | 15.9% | 2.9% | 1.9% | -4.0
COc1ccc(NC(=O)NCc2ccc3c(c2)OCO3)cc1 | 3.4% | 2.4 | 3.9% | 3.6% | 13.2% | 6.6
CC12CCC(C(=O)NC3CCCCC3)([C@H](Br)C1=O)C2(C)C (some centres not stated) | -2.6% | -2.4 | -6.0% | -2.2% | 9.1% | 1.8
O=C(Nc1ccccc1F)NC1CCCCCCC1 | -2.1% | 57.3* | -7.4% | -4.4% | 6.6% | 98.1*
O=C(NNC(=O)c1cc(Cl)nc2ccccc12)c1ccccc1F | . | . | . | 3.4% | 7.4% | .
CCCCCn1c(=O)c2c(nc3n2CCN3c2ccc(Br)cc2)n(C)c1=O | . | . | . | 1.0% | . | .
Cc1nc2cc(NC(=O)NCc3ccco3)ccc2n1C | 6.6% | 41.3* | -1.3% | 1.7% | -8.2% | 85.4*
Cc1cccc(-n2cnc3cc(C(=O)N4CCCCC4)ccc32)c1 | 1.2% | 40.5* | 9.0% | -4.7% | 7.2% | 99.6*
Cc1ccc2nc(Nc3ccccc3)c(/C=N/O)c(=O)n2c1 | -0.9% | -2.9 | 3.7% | -9.8% | -1.7% | 10.1
Cc1ccccc1OC(C)c1nc(-c2ccccc2)no1 (configuration not stated) | -2.9% | 38.2* | 4.4% | 4.5% | -2.2% | 47.9
Cc1cc(C)nc(Nc2ccccc2Br)n1 | -1.9% | -2.4 | -6.3% | -2.9% | 7.0% | -10.1
Cc1cc(CNC(=O)C2CCC(=O)N(Cc3ccccc3F)C2)on1 (configuration not stated) | 3.8% | 7.0 | 3.2% | 2.1% | 12.4% | 23.8
COc1ccc(NC(=O)C(=O)c2cn(CC(=O)N3CCOCC3)c3ccccc23)cc1OC | -0.3% | -5.3 | . | -0.9% | 0.4% | -2.5
Cc1ccc(NC(=O)C2CCCN(c3ncnc4c3nc3n4CCCCC3)C2)c(Br)c1 (configuration not stated) | . | . | . | -3.3% | . | .
O=C(Nc1ccccc1)c1ccsc1 | -1.9% | 27.0* | -0.9% | -5.9% | -6.7% | 54.3
Cc1ccc(NC2=CC(=O)CC(C)(C)C2)c(N)c1 | -5.3% | 60.4* | -21.6% | -5.4% | 2.5% | 128.1*
O=c1cc(COc2ccc(Cl)c(Cl)c2)nc2sccn12 | 2.2% | 20.0* | -0.5% | -0.4% | 17.6% | 5.7
O=C1N=C(c2ccccc2)S/C1=C\c1cccs1 | 0.4% | 11.9 | -17.9% | 7.94µM* | -24.9% | 17.0
CCOC(=O)C1CCN(c2ncnc3c2cnn3-c2ccccc2)CC1 | -5.4% | 18.4* | -0.3% | -0.1% | 2.2% | 37.2
